A short description of experiment [1]: liver-stage malaria parasite load reduction – cell-based, known kinase inhibitor set, luminescence, hepatoma host viability (AID 624392).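 Also: infected cells incubated roughly two days before readout.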 The settings on record: Plasmodium liver stage in hepatoma cells, luciferase luminescence, concentration not given here; liver cell % of control: measured here: host liver cell viability; parasite % of control: stronger effect = lower value.

Experiment [2] has as its system Hepatitis C virus NS3 helicase. In words: blockers of NS3h binding to ssDNA – biochemical, fluorescence polarization, LOPAC1280 library, primary screen (AID 687035; in the data active = inhibition above about 37%). The settings on record: Purified HCV NS3 helicase, Cy5-dT15 ssDNA binding fluorescence polarization; stronger effect = higher value; concentration not given here.
Experiment [3] can be described thus: compounds altering Cy5-DNA-NS3h complex signal – biochemical, LOPAC1280, artefact control for HCV NS3 helicase inhibitor project (AID 687037). To be noted: Cy5-DNA-NS3h complex fluorescence interference counterscreen.
The subject of experiment [4] is Neuropilin-2 / VEGF-C interaction (human). In words: small molecules blocking Neuropilin-2/VEGF-C interaction – biochemical, microplate binding format, z-score (AID 743281). To be noted: microplate NRP2/VEGF-C binding assay.
A short description of experiment [5]: signal quenchers or enhancers, Cy5 substrate/SSB – biochemical, NIH Clinical Collection, E. coli SSB, artefact control for HCV NS3 helicase inhibitor project (AID 743268). To be noted: Cy5-oligo bound E. coli SSB, fluorescence interference.
The test system of experiment [6] is Hepatitis C virus NS3 helicase. In words: blockers of NS3h binding to DNA – biochemical, fluorescence polarization, NIH Clinical Collection, primary screen (AID 743270). The settings on record: NS3 helicase binding to Cy5-dT15 DNA, stronger effect = higher value, concentration not given here.
Experiment [7] deals with Single-stranded DNA-binding protein (Escherichia coli (strain K12)) (UniProt P0AGE0). In words: SSB-ssDNA binding inhibitors – biochemical, fluorescence polarization, NIH Clinical Collection, counter-screen for HCV NS3 helicase inhibitor project (AID 743271; in the data active = inhibition above about 28%). The settings on record: E. coli SSB-DNA binding, stronger effect = higher value, concentration not given here.
Experiment [8] can be described thus: compounds distorting NS3 helicase fluorescence signal – biochemical, NIH Clinical Collection, artefact control for HCV NS3 helicase inhibitor project (AID 743272).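 Also: HCV NS3 helicase with a Cy5 labelled single stranded DNA probe.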 The settings on record: fluorescence interference counterscreen, HCV NS3 helicase assay; stronger effect = lower value.

The source made the active and inactive calls. Unless noted, no rule for the calls is given here.

As to `COC(=O)c1ccc2c(c1)[nH]c(=O)c1c(Nc3ccc(OC(F)(F)F)cc3)ncnc12`, in experiment [1], the liver cell % of control is 107% and the parasite % of control is 97.4% (inactive).
For `Nc1ccc(-c2cnc(N)c(C(=O)c3cccnc3)n2)cn1` the same measures were 97.9% and 132% (inactive).
With `CN(C)CC=CC(=O)Nc1cccc(-c2c[nH]c3ncnc(Oc4ccc(NC(=O)CC(=O)Nc5ccc(F)cc5)cc4F)c23)c1`, in experiment [1], the liver cell % of control amounted to 96.3% and the parasite % of control is 155% (inactive).
For `COc1cc(NC(=O)c2ccno2)cc(C(=O)Nc2cccc(C(F)(F)F)c2)c1`, in that order: 96.7% and 70% (inactive).
For `COc1cc(Nc2ccccn2)cc(C(=O)Nc2cccc(C(F)(F)F)c2)c1` the same measures were 92.4% and 74.9% (inactive).
For `Cc1ccc(C(=O)Nc2cccc(C(F)(F)F)c2)cc1NC(=O)c1nccn1C` the same measures were 99.8% and 33.1% (inactive).
Consider `COc1cc(C(=O)NC2CCN(C)CC2)ccc1Nc1ncc2c(n1)N(CCc1ccccc1)CCC(=O)N2C`, for which, in experiment [1], the liver cell % of control amounted to 98.4% and the parasite % of control was 343% (inactive).
For `Cc1ccc(C(=O)Nc2cccc(C(F)(F)F)c2)cc1NC(=O)c1c[nH]c2cc(C(F)(F)F)ccc2c1=O`, in that order: 97.9% and 25.1% (inactive).
For `CCN1CCN(Cc2ccc(NC(=O)c3cc(NC(=O)c4nccnc4N)cc(OC)c3)cc2C(F)(F)F)CC1` the same measures were 98.4% and 64.5% (inactive).
For `CCN1CCN(Cc2ccc(NC(=O)c3cc(NC(=O)C4=NN(c5ccccc5)C(=O)C4)cc(OC)c3)cc2C(F)(F)F)CC1`, in that order: 100% and 110% (inactive).
As for `CC(C)C(CO)Nc1nc(NCc2ccc(S(N)(=O)=O)cc2)c2ncn(C(C)C)c2n1` (configuration not stated), in experiment [1], the liver cell % of control was 95.4% and the parasite % of control is 647% (inactive).
For `Cc1ccc(C(=O)Nc2cccc(C(F)(F)F)c2)cc1Nc1cncnc1` the same measures were 102% and 53.6% (inactive).
Take `CC(C)n1cnc2c(N(C)c3ccccc3)nc(N(CCN(C)C)Cc3ccccc3)nc21`: in experiment [1], the liver cell % of control stood at 84.5% and the parasite % of control is 24.1% (inactive).
As to `CC(=O)N[C@H]1[C@H]([C@H](O)[C@H](O)CO)OC(C(=O)O)=C[C@@H]1O`, the inhibition in experiment [2] is 2% (inactive). In addition, the fluorescence ratio (interference) in experiment [3] is 1 (inactive).
`O=C(Nc1cccc(-c2csc(Nc3ccccc3)n2)c1)c1ccccc1`: in experiment [1], the liver cell % of control was determined as 102% and the parasite % of control was 31.8% (inactive).
For the compound `Cc1cn(-c2cc(C(=O)Nc3ccc(C)c(NC(=O)N4CCNC4=O)c3)cc(C(F)(F)F)c2)cn1`, in experiment [1], the liver cell % of control was 98.1% and the parasite % of control was 72.3% (inactive).
Consider `Nc1ncnc2c1c(I)cn2[C@@H]1C[C@H](N)[C@@H](O)[C@H]1O`, for which the inhibition in experiment [2] was -1% (inactive). Besides, the fluorescence ratio (interference) in experiment [3] is 0.9 (inactive).
For `CN(C)C1=NC(=O)C(=Cc2ccc(-c3ccc(S(N)(=O)=O)cc3)o2)S1`, in experiment [1], the liver cell % of control stood at 99.8% and the parasite % of control is 84.6% (inactive).
With `COc1cc(NC(=O)c2nccn2C)cc(C(=O)Nc2cccc(C(F)(F)F)c2)c1`, in experiment [1], the liver cell % of control turned out to be 91.3% and the parasite % of control was 84.5% (inactive).
On to `CN(C)c1nc2c(Br)c(Br)c(Br)c(Br)c2[nH]1`, for which the inhibition in experiment [2] is 1% (inactive). In addition, in experiment [3], the fluorescence ratio (interference) is 1 (inactive).
`COc1ccc(CNc2nc(NCc3ccc(OC)cc3)c3ncn(C4CCCC4)c3n2)cc1`: in experiment [1], the liver cell % of control was determined as 90.6% and the parasite % of control is 265% (inactive).
For `CC(C)n1cnc2c(N(C)c3cccc(Cl)c3)nc(N(CCO)CCO)nc21`, in that order: 93.8% and 100% (inactive).
In the case of `Fc1cccc(/C=N\N=C/c2cccc(F)c2)c1`, the inhibition in experiment [2] was -2% (inactive). In experiment [3], the fluorescence ratio (interference) was 1 (inactive).
As for `C=CC(=O)Nc1cccc(Oc2ncnc3[nH]cc(-c4cnc5ccccc5c4)c23)c1`, in experiment [1], the liver cell % of control turned out to be 100% and the parasite % of control is 112% (inactive).
For `O=C(Nc1ccc(-c2csc(Nc3cccc(C(F)(F)F)c3)n2)cc1)c1cc([N+](=O)[O-])cc(C(F)(F)F)c1`, in that order: 101% and 70% (inactive).
For `NC1=NC(=O)C(=Cc2cccc(-c3ccc(S(N)(=O)=O)cc3)c2)S1`, in that order: 98% and 377% (inactive).
For `CO[C@H]1C=CO[C@@]2(C)Oc3c(C)c(O)c4c(O)c(c5c(c4c3C2=O)NC2(CCN(CC(C)C)CC2)N=5)=NC(=O)/C(C)=C\C=C[C@H](C)[C@H](O)[C@@H](C)[C@@H](O)[C@@H](C)[C@H](OC(C)=O)[C@@H]1C`, the compound was called inactive in experiment [4].
Regarding `CC/C(O)=N/S(=O)(=O)c1ccc(-c2c(-c3ccccc3)noc2C)cc1`, the fluorescence ratio in experiment [5] is 1.03 (inactive); in experiment [8] it was 1.01 (inactive). Further, the inhibition is -1.97% (inactive) in experiment [6] and -2.76% (inactive) in experiment [7].

These data come from PubChem BioAssay.
